This is an account of results in PubChem BioAssay (Tox21).

The nature of assay [1]: qHTS assay to identify small molecule antagonists of the peroxisome proliferator-activated receptor delta (PPARd) signaling pathway - cell viability counter screen (AID 743213). Note: nearly all actives have a fitted effect of over 50% in size. Note: potency is the fitted concentration of half-maximal effect. The method in brief: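 CellTiter-Glo was added to PPARd-bla HEK293H wells following 17 h compound treatment in the presence of 300 nM L165041. Luminescence was recorded after 30 min at room temperature.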

Assay [2] addresses Bile acid receptor (Homo sapiens) (UniProt Q96RI1). Description: qHTS assay to identify small molecule antagonists of the farnesoid-X-receptor (FXR) signaling pathway (AID 743217; active = well fitted inhibition curve with a large enough effect in the signal ratio in the repeat runs, not every such curve was filed as active; the % refers to the signal ratio). The method in brief:
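HEK 293T FXR-UAS-bla, 5000 cells/well; compound + CDCA 50 uM final; 16 h, 37 °C; B/G FRET substrate 2 h RT; fluorescence.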

Assay [3] in a line: qHTS assay to identify small molecule agonists of the farnesoid-X-receptor (FXR) signaling pathway - cell viability counter screen (AID 743218). Note: nearly all actives have a fitted effect of over 45% in size. Note: potency is the fitted concentration of half-maximal effect. The method in brief: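 HEK 293T FXR-bla cells; 5 h pre-incubation, 16 h compound exposure at 37 C; LiveBLAzer substrate 2 h RT, then CellTiter-Glo 30 min RT, luminescence.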
In assay [4] the target is Bile acid receptor (Homo sapiens) (UniProt Q96RI1). Briefly: qHTS assay to identify small molecule agonists of the farnesoid-X-receptor (FXR) signaling pathway (AID 743220; active = well fitted activation curve with a large enough effect in the signal ratio in the repeat runs, not every such curve was filed as active; the % refers to the signal ratio). The method in brief:
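Beta-lactamase reporter under UAS control in GeneBLAzer FXR HEK 293T cells (5000/well) measured with LiveBLAzer FRET substrate after 2 h at room temperature. Compound exposure lasted 16 h at 37C.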

Assay [5] can be described thus: qHTS assay to identify small molecule antagonists of the farnesoid-X-receptor (FXR) signaling pathway - cell viability counter screen (AID 743221; active = well fitted cell-killing curve with a large enough effect in the repeat runs, not every such curve was filed as active; note: nearly all actives have a fitted effect of over 50% in size; note: potency is the fitted concentration of half-maximal effect). The method in brief:
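Luminescence from CellTiter-Glo measures cytotoxicity in GeneBLAzer FXR-UAS-bla HEK 293T cells. Cells were exposed to compounds with 50 uM chenodeoxycholic acid (final) for 16 h at 37 C, in wells also used for the reporter readout.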

In assay [6] the target is Vitamin D3 receptor (Homo sapiens) (UniProt P11473). Briefly: qHTS assay to identify small molecule agonists of the vitamin D receptor (VDR) signaling pathway (AID 743222; calls by dose curve). The method in brief: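 VDR-bla cells, 2,000/well; 4 h preincubation 37C; cpd (DMSO) 16 h; LiveBLAzer B/G substrate 2 h RT; fluorescence intensity read.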
Sequence of Vitamin D3 receptor (Homo sapiens) (P11473 whole entry, looked up): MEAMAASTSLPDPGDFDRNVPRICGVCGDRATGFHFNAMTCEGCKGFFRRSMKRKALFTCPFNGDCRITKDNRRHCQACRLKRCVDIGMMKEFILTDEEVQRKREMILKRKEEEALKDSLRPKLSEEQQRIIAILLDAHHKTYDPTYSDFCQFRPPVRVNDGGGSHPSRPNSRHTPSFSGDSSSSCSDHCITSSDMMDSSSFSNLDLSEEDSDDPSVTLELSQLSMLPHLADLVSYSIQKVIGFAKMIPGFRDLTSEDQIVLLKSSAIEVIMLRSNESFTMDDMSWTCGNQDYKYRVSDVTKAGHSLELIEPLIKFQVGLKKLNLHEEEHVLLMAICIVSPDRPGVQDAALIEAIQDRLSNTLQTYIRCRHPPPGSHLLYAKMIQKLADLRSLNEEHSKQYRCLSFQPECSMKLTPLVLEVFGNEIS
Assay [7] has the same target. Briefly: qHTS assay to identify small molecule antagonists of the vitamin D receptor (VDR) signaling pathway (AID 743223; active = well fitted inhibition curve with a large enough effect in the signal ratio in the repeat runs, not every such curve was filed as active; the % refers to the signal ratio; note: potency is the fitted concentration of half-maximal effect). The method in brief:
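Antagonist mode uses 1alpha,25-dihydroxyvitamin D3 at 3 nM final as stimulus. VDR-bla cells receive compounds in DMSO, incubate 16 h at 37C, then a beta-lactamase FRET substrate for 2 h at room temperature before fluorescence measurement.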

Assay [8] in a line: qHTS assay to identify small molecule agonists of the vitamin D receptor (VDR) signaling pathway - cell viability counter screen (AID 743224). Note: nearly all actives have a fitted effect of over 50% in size. Note: potency is the fitted concentration of half-maximal effect. The method in brief: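 Luminescence from CellTiter-Glo, read after 30 min at room temperature, reports viability of VDR-bla cells treated with compounds for 16 h at 37C in the wells used for the beta-lactamase FRET read.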

Where “and” joins values, the source holds several entries; their conditions need not be identical. Equal entries are not always repeated. Records with an inconclusive call do not appear. More than one record can exist for a structure, and the calls need not agree. Calls of active or inactive are those of the source. Unless noted, calls come from the whole dose curve; as a rule, active = well fitted curve in the direction sought with a large enough effect in the repeat runs; inconclusive = weak or mixed curves; inactive = no such curve, though single readings can be large; an effect the other way counts as inactive or inconclusive.

Sequence of Bile acid receptor (Homo sapiens) (Q96RI1 whole entry, looked up): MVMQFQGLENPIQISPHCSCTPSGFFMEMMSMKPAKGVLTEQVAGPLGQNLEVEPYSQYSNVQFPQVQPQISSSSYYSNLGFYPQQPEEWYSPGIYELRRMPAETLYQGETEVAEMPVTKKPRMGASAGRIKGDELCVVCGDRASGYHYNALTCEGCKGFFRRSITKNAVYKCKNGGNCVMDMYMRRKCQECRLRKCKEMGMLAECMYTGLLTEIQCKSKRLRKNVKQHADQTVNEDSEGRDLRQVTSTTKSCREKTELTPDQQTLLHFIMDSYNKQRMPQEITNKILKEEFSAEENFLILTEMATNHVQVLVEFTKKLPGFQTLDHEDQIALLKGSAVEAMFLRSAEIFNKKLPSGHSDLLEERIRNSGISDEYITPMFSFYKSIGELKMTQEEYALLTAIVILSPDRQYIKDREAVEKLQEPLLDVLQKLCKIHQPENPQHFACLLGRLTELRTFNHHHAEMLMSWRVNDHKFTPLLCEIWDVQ

`O=Cc1ccc(CO)o1`: the Potency entry in assay [1], in assay [2], in assay [3], in assay [4], in assay [5] and in assay [7] was “inactive” throughout. Also, in assay [8], the Potency entry was “inactive”. Besides, the compound was classed as inactive in assay [6].
Turning to `O=C(NCC1CCCCN1)c1cc(OCC(F)(F)F)ccc1OCC(F)(F)F` (stereo not given), the Potency result in assay [1], in assay [3], in assay [5], in assay [7] and in assay [8] was “inactive” throughout. Also, the outcome in assay [6] was inactive.
With `C[Si](C)(C)N[Si](C)(C)C`, the Potency entry in assay [1], in assay [3], in assay [5] and in assay [8] was “inactive” in each case. Further, in assay [6], the compound was called inactive.
For the compound `C[n+]1ccn(CCO)c1`, the Potency entry in assay [1], in assay [3], in assay [5], in assay [7] and in assay [8] was “inactive” in each case. For the same compound, the compound was called inactive in assay [6].
As for `CC(C)(C)NC[C@H](O)COc1nsnc1N1CCOCC1`, the Potency entry in assay [1], in assay [3], in assay [5], in assay [7] and in assay [8] was “inactive” throughout. Besides, in assay [6], the outcome was inactive.
With `CCCCCCCC(=O)O`, the Potency result in assay [1], in assay [3], in assay [5], in assay [7] and in assay [8] was “inactive” each time. Besides, the outcome in assay [6] was inactive.
Turning to `O=C1O[C@H]([C@H](O)CO)C(O)=C1O`, the Potency result in assay [1], in assay [3], in assay [5] and in assay [8] was “inactive” throughout.
As to `c1cnc2c(c1)ccc1cccnc12`, the Potency in assay [1] was 389 nM (active); in assay [3] it was “inactive and 1.55 µM (active)”; in assay [5], 24.8 µM (active) and 776 nM (active) and 174 nM (active); in assay [7] it was 3.89 µM (active); in assay [8] it was 1.97 µM (active) and 2.75 µM (active) and 436 nM (active). Moreover, in assay [6], the compound was classed as inactive.
For the compound `CC(=O)Nc1ccc(CC(=O)O)cc1`, the Potency entry in assay [1], in assay [3], in assay [5] and in assay [8] was “inactive” in each case.
As to `COc1ccc([C@@H]2CC(=O)c3c(O)cc(O[C@@H]4O[C@H](CO[C@@H]5O[C@@H](C)[C@H](O)[C@@H](O)[C@H]5O)[C@@H](O)[C@H](O)[C@H]4O)cc3O2)cc1OC`, the Potency entry in assay [1], in assay [2], in assay [3], in assay [4], in assay [5] and in assay [7] was “inactive” in each case. The Potency entry in assay [8] is “inactive”. Moreover, in assay [6], the compound was classed as inactive.
For `NCCNCCNCCN`, the Potency result in assay [1], in assay [2], in assay [3], in assay [4], in assay [5] and in assay [7] was “inactive” each time. For the same compound, the Potency entry in assay [8] was “inactive”. Further, the compound was called inactive in assay [6].
As for `COc1ccccc1[N+](=O)[O-]`, the Potency result in assay [1], in assay [2], in assay [3], in assay [4], in assay [5] and in assay [7] was “inactive” in each case. Besides, in assay [8], the Potency result is “inactive”. The result in assay [6] was inactive.
As to `O=c1n(CCCN2CCN(c3cccc(Cl)c3)CC2)nc2ccccn12`, the Potency entry in assay [1], in assay [3], in assay [5] and in assay [8] was “inactive” each time.
For the compound `NC1CCCCC1N` (stereo not given), the Potency result in assay [1], in assay [2], in assay [3], in assay [4], in assay [5] and in assay [7] was “inactive” each time. In assay [8], the Potency entry is “inactive”. In assay [6], the compound was called inactive.
`CN1CCCC1=O`: the Potency entry in assay [1], in assay [3], in assay [5], in assay [7] and in assay [8] was “inactive” in each case. Further, the result in assay [6] was inactive.
As to `COc1c2ccoc2cc2oc(=O)ccc12`, the Potency result in assay [1], in assay [3], in assay [5], in assay [7] and in assay [8] was “inactive” in each case. In addition, the compound was classed as inactive in assay [6].
`CC(=O)OCc1ccc2c(c1)OCO2`: the Potency entry in assay [1], in assay [2], in assay [3], in assay [4], in assay [5] and in assay [7] was “inactive” in each case. Moreover, the Potency entry in assay [8] is “inactive”. For the same compound, the result in assay [6] was inactive.
Take `CCCN(CCC)C(=O)SCC`: the Potency entry in assay [1], in assay [3], in assay [5], in assay [7] and in assay [8] was “inactive” each time. In addition, in assay [6], the compound was called inactive.
As for `Clc1cccc(Cl)c1NC1=NCCN1`, the Potency entry in assay [1], in assay [3], in assay [5], in assay [7] and in assay [8] was “inactive” each time. In assay [6], the compound was called inactive.
Turning to `CCN(CC)CCNC(=O)c1ccc(N)cc1`, the Potency result in assay [1], in assay [3] and in assay [5] was “inactive” throughout.
Take `CCCOC(=O)NCCCN(C)C`: the Potency result in assay [1], in assay [3], in assay [5], in assay [7] and in assay [8] was “inactive” each time. Further, in assay [6], the result was inactive.
`CC(C)c1ccc(C(C)C)cc1`: the Potency result in assay [1], in assay [2], in assay [3], in assay [4], in assay [5] and in assay [7] was “inactive” each time. Besides, the Potency entry in assay [8] was “inactive”. Further, the compound was classed as inactive in assay [6].
Consider `CC/C=C(\C(=O)N[C@@H]1C(=O)N2C(C(=O)OCOC(=O)C(C)(C)C)=C(COC(N)=O)CS[C@H]12)c1csc(N)n1`, for which the Potency result in assay [1], in assay [3], in assay [5], in assay [7] and in assay [8] was “inactive” in each case. The compound was classed as inactive in assay [6].
In the case of `CCCCCCCCCCCCCC(=O)O`, the Potency entry in assay [1], in assay [2], in assay [3], in assay [4], in assay [5] and in assay [7] was “inactive” each time. For the same compound, the Potency entry in assay [8] was “inactive”. Moreover, in assay [6], the call was inactive.
